Records with an inconclusive call do not appear. Active and inactive are the calls of the source. Rule for the calls: active = hit-call score of the fitted dose curve at least 0.9, where 1 is the maximum; inconclusive = response in the unintended direction; inactive = score below 0.9.

This assay in a line: Tanguay_ZF_120hpf_SOMI_legacy: (Legacy) Oregon State University Tanguay Lab 120 Hour Post-fertilization zebrafish Assay for Somite Malformation (AID 2283647). On the procedure: Tanguay_ZF_120hpf_legacy is a whole embryo, multiplexed endpoint assay using zebrafish larvae exposed for 120 hours post fertilization on a 96-well plate.Tanguay_ZF_120hpf_SOMI_legacy is one of one assay component(s) measured or calculated from the Tanguay_ZF_120hpf_legacy assay. It is designed to make measurements of zebrafish development as detected with brightfield microscopy of developing zebrafish embryos.Data from the assay component Tanguay_ZF_120hpf_SOMI_legacy was analyzed into 1 assay endpoints. This assay endpoint, Tanguay_ZF_120hpf_SOMI_legacy, was analyzed in the positive analysis fitting direction relative to DMSO as the negative control and baseline of activity. Using a type of morphology reporter, gain-of-signal activity can be used to understand changes in developmentals as they relate to the whole embryo. To generalize the intended target to other relatable targets, this assay endpoint is annotated to the zebrafish development intended target family, where the subfamily is somitogenesis.
Zebrafish husbandry: Tropical 5D wild-type adult zebrafish were housed in at an approximate density of 1000 per 100 gallon tank at the Sinnhuber Aquatic Research Laboratory, Oregon State University, Corvallis, OR. Each tank was kept at standard laboratory conditions of 28C on a 14-h light/10-h dark photoperiod in fish water consisting of reverse osmosis water supplemented with a commercially available salt (Instant Ocean). Spawning funnels were placed into the tanks the night prior, and embryos were collected and staged. To increase bioavailability, the chorion was enzymatically removed using pronase (63.6mg/ml, >/= 3.5U/mg, Sigma-Aldrich: P5147) at 4 hours post fertilization (hpf) using a custom automated dechorionator.Chemical exposures: Six hpf dechorionated embryos were placed 1 embryo per well in a 96-well plate prefilled with 90 ul of EM using automated embryo placement systems (AEPS). Ten microliters of each row of dilution plate 2 was added to 2 exposure plates. The final DMSO concentration used was 0.64% (vol/vol). Thirty-two embryos were also exposed to 5uM trimethyltin chloride (positive control). Plates were sealed to prevent evaporation and foil covered to reduce light exposure and kept in a 28C incubator. Embryos were statically exposed until 120 hpf. At 24 hpf, embryos were assessed for photomotor response using a custom photomotor response analysis tool (PRAT) and for developmental toxicity endpoints (MO24: mortality at 24 hpf, DP: developmental progression, SM: spontaneous movement, and NC: notochord distortion). At 120 hpf, locomotor activity was measured using Viewpoint Zebralab and assessed for 18 endpoints. Zebrafish acquisition and analysis program (ZAAP), a custom program designed to inventory, acquire, and manage zebrafish data, was used to collect developmental endpoints as either present or absent (i.e., binary responses were recorded). If mortality occurred for an embryo (at either 24 or 120 hpf), the non-mortality endpoints were not measured.
On to `COc1ccc(-n2nc(C(F)F)cc2-c2ccc(S(C)=O)cc2)cc1` (stereo not given), for which the compound was called inactive. With `O=C(O)CC(O)C(=O)O` (stereo not given), the compound was called inactive.

`CCOC(=O)COc1ccc2c(c1)CC(NCC(O)c1cccc(Cl)c1)CC2` (stereo not given): the call was inactive. In the case of `CC(C)CCCCCCCOC(=O)CCCCC(=O)OCCCCCCCC(C)C`, the outcome was inactive. On to `O=P(OC(CCl)CCl)(OC(CCl)CCl)OC(CCl)CCl`, for which the AC50 (commonly the concentration giving half of the maximal activity seen) was 9.13 µM (active). On to `O=C(CCCCCCCCc1cccnc1)N1CCC(C=C(c2ccccc2)c2ccccc2)CC1`, for which the call was inactive. Regarding `Oc1ccc2c(c1)-c1ccccc1C2`, the AC50 is 49.1 µM (active). In the case of `CC[C@H](C)C(=O)O[C@H]1C[C@@H](C)C=C2C=C[C@H](C)[C@H](CC[C@@H]3C[C@@H](O)CC(=O)O3)[C@H]21`, the compound was classed as inactive.

As to `CCCC(=O)OCC`, the compound was called inactive. As to `COc1ccc(/C=C/S(=O)(=O)NC(=O)c2ccc(C)cc2Cl)cc1`, the outcome was inactive. As for `C=CC(=C)CCC=C(C)C`, the compound was called inactive. On to `CNCc1ccc(NC(=O)c2c[nH]c3c2C(=O)CCC3)cc1`, for which the call was inactive. Consider `COCCOc1cc2cc(C(=O)NC3CCN(C(C)C)CC3)n(CC(=O)Nc3ccc(Cl)cn3)c2cn1`, for which the call was inactive.

As for `CCOC(=O)CC(CC(=O)OCC)(OC(C)=O)C(=O)OCC`, the compound was classed as inactive.

With `CC[C@H]1CC[C@H](NCc2cc3c(cc2OC)[C@H]2C[C@H]2C(=O)N3C)[C@H](c2ccccc2)N1`, the call was inactive. As for `O=C1OC(=O)C2C3C=CC(C3)C12` (stereo not given), the compound was called inactive.

On to `CC(=O)OC[C@H]1O[C@@](COC(C)=O)(O[C@H]2O[C@H](COC(C)=O)[C@@H](OC(C)=O)[C@H](OC(C)=O)[C@H]2OC(C)=O)[C@@H](OC(C)=O)[C@@H]1OC(C)=O`, for which the call was inactive. The same measure, in the same setting: the result for `C[C@](N)(Cc1ccc(O)c(O)c1)C(=O)O` reads “inactive”; that for `CC1(C)C(=O)N(Br)C(=O)N1Br`, “inactive”; that for `CC(C)CCCCCCOC(=O)c1ccc(C(=O)OCCCCCCC(C)C)c(C(=O)OCCCCCCC(C)C)c1`, “inactive”.

Turning to `Cc1ccc(S(=O)(=O)O)cc1C`, the compound was called inactive. As for `CC(C)=CCCC(C)=CC=O`, the call was inactive. On to `CCOC(=O)c1ccc(C2CCC(NC[C@H](O)COc3ccc(O)c(NS(C)(=O)=O)c3)CC2)cc1` (stereo not given in full), for which the compound was called inactive. For `COc1cccc(-c2ccc(/C=C\CN3CCCCCC3)cc2Cl)c1`, the call was inactive. Regarding `O=C(OC[C@H]1O[C@@H](OC(=O)c2cc(O)c(O)c(OC(=O)c3cc(O)c(O)c(O)c3)c2)[C@H](OC(=O)c2cc(O)c(O)c(OC(=O)c3cc(O)c(O)c(O)c3)c2)[C@@H](OC(=O)c2cc(O)c(O)c(OC(=O)c3cc(O)c(O)c(O)c3)c2)[C@@H]1OC(=O)c1cc(O)c(O)c(OC(=O)c2cc(O)c(O)c(O)c2)c1)c1cc(O)c(O)c(OC(=O)c2cc(O)c(O)c(O)c2)c1`, the call was inactive.

With `CCCCC(CC)COC(=O)CCCCCCCCC(=O)OCC(CC)CCCC` (stereo not given), the compound was called inactive. The same measure, in the same setting: the result for `C=CCCCCCCCCC(=O)O` reads “inactive”. As to `CC(C)CCO`, the compound was classed as inactive. As for `COC(=O)c1c(Cl)c(Cl)c(C(=O)OC)c(Cl)c1Cl`, the result was inactive. For the compound `CNS(=O)(=O)c1cc(C(=O)N2CCC(CCN3C4CCC3CC(n3c(C)nc5ccccc53)C4)(c3cccc(F)c3)CC2)c(Cl)cc1F` (stereo not given), the outcome was inactive.

Take `CN(C)c1ccc(N=NS(=O)(=O)O)cc1`: the outcome was inactive. As for `O=c1n(CC2CO2)c(=O)n(CC2CO2)c(=O)n1CC1CO1` (stereo not given), the result was inactive. On to `CCOc1cccc(-n2cc(C(=O)N3CCN(c4cc(C(=O)O)c5ccccc5c4)CC3)nc2-c2ccc(C)cc2)c1`, for which the result was inactive. For `CCCCC(CC)COC(=O)c1ccc(C(=O)OCC(CC)CCCC)cc1` (stereo not given), the outcome was inactive.

In the case of `COC(=O)c1ccccc1O`, the compound was called inactive.

`Cn1cnc([N+](=O)[O-])c1Sc1ncnc2nc[nH]c12`: the result was inactive.

For the compound `Nc1ccc(Nc2ccccc2)cc1`, the AC50 was 40.1 µM (active).

Consider `CCNc1ccccc1`, for which the compound was classed as inactive. Turning to `CC[C@H]1OC(=O)[C@H](C)[C@@H](O[C@H]2C[C@@](C)(OC)[C@@H](O)[C@H](C)O2)[C@H](C)[C@@H](O[C@@H]2O[C@H](C)C[C@H](N(C)C)[C@H]2O)[C@](C)(O)C[C@@H](C)C(=O)[C@H](C)[C@@H](O)[C@]1(C)O`, the outcome was inactive. Consider `CC(=O)c1ccc2c(c1)[C@H](NC(=O)c1ccc(F)cc1)[C@@H](O)C(C)(C)O2`, for which the call was inactive.

Values taken from PubChem BioAssay (EPA / NIEHS).
